The record followed here is ChEMBL document CHEMBL5308504, “Tm Shift (DSF) assay results for EUbOPEN Chemogenomics Library” (2023).

Conditions in all cases: Compound concentration 20.0 uM, Protein concentration 2.0 uM, Result type QC Liability
Experiment [1] has as its target Tyrosine-protein kinase ABL1 (Homo sapiens) (UniProt P00519).
The target in experiment [2] is Cyclin-dependent kinase 2 (Homo sapiens) (UniProt P24941).
The target of experiment [3] is Casein kinase I isoform delta (Homo sapiens) (UniProt P48730).
Experiment [4] addresses Glycogen synthase kinase-3 beta (Homo sapiens) (UniProt P49841).
The target in experiment [5] is Mitogen-activated protein kinase 1 (Homo sapiens) (UniProt P28482).
The target in experiment [6] is T1, Aurora kinase A (Homo sapiens) (UniProt O14965).
T1 sequence (whole entry): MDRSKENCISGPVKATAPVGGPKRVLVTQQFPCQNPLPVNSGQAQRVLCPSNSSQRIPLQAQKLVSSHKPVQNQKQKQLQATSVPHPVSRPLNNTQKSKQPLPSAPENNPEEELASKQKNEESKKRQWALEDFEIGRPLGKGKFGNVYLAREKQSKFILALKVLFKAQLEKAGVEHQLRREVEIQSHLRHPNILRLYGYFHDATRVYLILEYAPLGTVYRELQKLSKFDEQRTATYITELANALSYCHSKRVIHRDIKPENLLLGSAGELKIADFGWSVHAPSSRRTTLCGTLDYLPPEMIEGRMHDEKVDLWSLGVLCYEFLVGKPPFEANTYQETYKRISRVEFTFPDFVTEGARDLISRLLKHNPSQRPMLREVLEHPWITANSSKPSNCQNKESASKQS

SMILES strings stand for the structures.

Chain of Glycogen synthase kinase-3 beta (Homo sapiens) (P49841 whole entry, looked up): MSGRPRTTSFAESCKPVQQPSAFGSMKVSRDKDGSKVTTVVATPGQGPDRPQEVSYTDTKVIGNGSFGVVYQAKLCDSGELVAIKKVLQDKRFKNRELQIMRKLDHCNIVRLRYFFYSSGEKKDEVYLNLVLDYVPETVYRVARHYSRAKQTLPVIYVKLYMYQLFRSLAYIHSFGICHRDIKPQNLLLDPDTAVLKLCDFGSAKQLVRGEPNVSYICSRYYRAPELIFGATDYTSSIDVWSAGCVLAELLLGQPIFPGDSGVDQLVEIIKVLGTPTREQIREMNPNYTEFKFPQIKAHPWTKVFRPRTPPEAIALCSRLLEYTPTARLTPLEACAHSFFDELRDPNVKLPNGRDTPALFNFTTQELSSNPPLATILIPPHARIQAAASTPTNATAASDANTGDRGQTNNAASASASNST
Chain of Casein kinase I isoform delta (Homo sapiens) (P48730 whole entry, looked up, canonical isoform): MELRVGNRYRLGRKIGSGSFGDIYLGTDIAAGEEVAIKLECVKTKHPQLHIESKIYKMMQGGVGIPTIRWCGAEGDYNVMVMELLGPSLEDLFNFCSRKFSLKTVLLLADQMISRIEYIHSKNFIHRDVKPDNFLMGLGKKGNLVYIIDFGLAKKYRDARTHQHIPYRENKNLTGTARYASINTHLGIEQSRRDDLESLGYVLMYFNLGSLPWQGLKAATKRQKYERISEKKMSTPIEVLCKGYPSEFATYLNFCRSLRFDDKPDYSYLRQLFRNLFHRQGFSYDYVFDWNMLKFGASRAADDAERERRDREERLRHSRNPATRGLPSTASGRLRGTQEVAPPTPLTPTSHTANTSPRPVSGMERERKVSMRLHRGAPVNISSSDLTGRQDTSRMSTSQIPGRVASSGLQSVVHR
Chain of Tyrosine-protein kinase ABL1 (Homo sapiens) (P00519 whole entry): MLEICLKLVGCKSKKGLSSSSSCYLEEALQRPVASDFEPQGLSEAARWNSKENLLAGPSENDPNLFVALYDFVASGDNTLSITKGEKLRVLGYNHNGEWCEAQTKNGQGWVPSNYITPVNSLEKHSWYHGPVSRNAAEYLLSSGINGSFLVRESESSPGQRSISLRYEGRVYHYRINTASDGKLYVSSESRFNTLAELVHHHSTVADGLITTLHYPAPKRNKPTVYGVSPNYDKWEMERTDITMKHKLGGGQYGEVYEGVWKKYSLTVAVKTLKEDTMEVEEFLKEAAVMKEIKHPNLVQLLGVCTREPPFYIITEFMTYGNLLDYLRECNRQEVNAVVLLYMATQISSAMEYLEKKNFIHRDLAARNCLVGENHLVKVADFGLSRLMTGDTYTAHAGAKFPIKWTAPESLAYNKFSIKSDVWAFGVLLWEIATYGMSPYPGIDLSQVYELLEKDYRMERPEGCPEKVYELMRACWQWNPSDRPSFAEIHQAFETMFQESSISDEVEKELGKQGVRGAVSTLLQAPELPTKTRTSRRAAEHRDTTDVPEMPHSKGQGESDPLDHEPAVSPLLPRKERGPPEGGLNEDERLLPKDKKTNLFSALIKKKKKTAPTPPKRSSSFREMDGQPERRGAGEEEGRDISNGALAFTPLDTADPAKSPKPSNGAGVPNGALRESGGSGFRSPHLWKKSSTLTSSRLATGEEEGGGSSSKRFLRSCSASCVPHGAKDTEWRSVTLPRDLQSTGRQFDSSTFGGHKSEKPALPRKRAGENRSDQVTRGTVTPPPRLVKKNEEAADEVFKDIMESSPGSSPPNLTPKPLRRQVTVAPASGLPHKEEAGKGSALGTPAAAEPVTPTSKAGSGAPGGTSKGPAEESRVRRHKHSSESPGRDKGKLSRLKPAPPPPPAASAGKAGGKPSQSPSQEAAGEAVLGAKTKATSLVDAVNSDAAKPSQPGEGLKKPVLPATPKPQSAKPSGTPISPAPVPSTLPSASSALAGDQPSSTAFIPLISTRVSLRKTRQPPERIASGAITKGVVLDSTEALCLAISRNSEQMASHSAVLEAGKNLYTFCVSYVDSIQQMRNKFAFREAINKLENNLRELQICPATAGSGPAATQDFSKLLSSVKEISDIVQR
Chain of Mitogen-activated protein kinase 1 (Homo sapiens) (P28482 whole entry): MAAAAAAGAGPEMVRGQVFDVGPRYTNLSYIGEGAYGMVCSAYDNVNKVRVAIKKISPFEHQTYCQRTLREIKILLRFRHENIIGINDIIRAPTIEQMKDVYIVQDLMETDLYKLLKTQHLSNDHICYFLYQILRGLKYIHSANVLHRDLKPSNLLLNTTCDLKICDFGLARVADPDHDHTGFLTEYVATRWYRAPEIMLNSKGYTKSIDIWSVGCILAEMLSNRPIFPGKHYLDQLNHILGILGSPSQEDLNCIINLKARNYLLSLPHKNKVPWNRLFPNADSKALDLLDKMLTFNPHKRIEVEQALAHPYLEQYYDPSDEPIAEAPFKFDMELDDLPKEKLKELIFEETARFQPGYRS

Take `CC1(C)C[C@@H]1C(=O)N/C(=C\CCCCSC[C@H](N)C(=O)O)C(=O)O`: the ΔTm in experiment [1] was 0.34 °C; in experiment [2], 0.8 °C; in experiment [3], -0.09 °C; in experiment [4] it was 0.21 °C; in experiment [5] it was -0.39 °C; in experiment [6] it was -0.41 °C.

`O=C(CCCCCCc1ccccc1)c1ncc(-c2ccccn2)o1`: the ΔTm in experiment [1] was 0.19 °C; in experiment [2], 0.75 °C; in experiment [3], 0.19 °C; in experiment [4], -0.85 °C; in experiment [5], -0.04 °C; in experiment [6], -0.34 °C.

Consider `NC(=O)c1sc2nc(N3CCC(NC[C@H](O)c4ccccn4)CC3)cc(C(F)(F)F)c2c1N`, for which the ΔTm in experiment [1] is 1.22 °C; in experiment [2], 1 °C; in experiment [3], 1.86 °C; in experiment [4], 0.72 °C; in experiment [5], 0.39 °C; in experiment [6] it was 1.06 °C.

`O=C(O)C[C@H]1CC[C@H](c2ccc(NC(=O)c3nnc(Nc4ccc(F)c(F)c4)o3)cc2)CC1`: the ΔTm in experiment [1] was -0.04 °C; in experiment [2] it was 0.24 °C; in experiment [3], -0.9 °C; in experiment [4], -0.67 °C; in experiment [5], -2.59 °C; in experiment [6], 0.92 °C.

With `COc1c(NC(=O)c2cc3cccc(Oc4ccnc(C(=O)N5CCN(C)CC5)c4)c3n2C)cc(C(C)(C)C)cc1NS(C)(=O)=O`, the ΔTm in experiment [1] is 0.38 °C; in experiment [2] it was -0.2 °C; in experiment [3] it was 0.73 °C; in experiment [4], -0.6 °C; in experiment [5] it was 0.86 °C; in experiment [6], -1.1 °C.

`CCn1c(=O)c2c(C)c(C(=O)N3CCC(O)CC3)sc2n(CCC(F)(F)F)c1=O`: the ΔTm was 0.35 °C in experiment [1]; 0.49 °C in experiment [2]; 0.3 °C in experiment [3]; -0.42 °C in experiment [4]; 0.14 °C in experiment [5]; 0.03 °C in experiment [6].

With `CNc1nc(-c2ccc3c(N)n[nH]c3c2)cc(N2C[C@@H](C(=O)NC3CCCCC3)CC[C@H]2C)n1`, the ΔTm in experiment [1] is 0.49 °C; in experiment [2], -0.54 °C; in experiment [3], 0.18 °C; in experiment [4], 0.25 °C; in experiment [5], 0.38 °C; in experiment [6], 2.89 °C.

Turning to `CCCCC/C=C/C=C1/C(=O)C=C[C@@H]1C/C=C\CCCC(=O)O`, the ΔTm is -2.05 °C in experiment [1]; -0.61 °C in experiment [2]; -0.75 °C in experiment [3]; -0.25 °C in experiment [4]; -0.53 °C in experiment [5]; -1.52 °C in experiment [6].

On to `O=C(Nc1cccc(Nc2nccc(Nc3cccc(C(F)(F)F)c3)n2)c1)C1CC1`, for which the ΔTm in experiment [1] turned out to be 1.63 °C; in experiment [2], 1.44 °C; in experiment [3] it was 1.09 °C; in experiment [4], 3.86 °C; in experiment [5], 0.42 °C.

With `O=C(N[C@H](Cc1ccccc1)C(=O)O)c1cccc(OCc2cccnc2)c1`, the ΔTm was 0.31 °C in experiment [1]; 1.19 °C in experiment [2]; -0.02 °C in experiment [3]; 0.45 °C in experiment [4]; 0.21 °C in experiment [5]; -0.05 °C in experiment [6].

`CC1=C(C(=O)OCCO)[C@@H](c2ccc(C#N)cc2)NC(=O)N1c1cccc(C(F)(F)F)c1`: the ΔTm in experiment [1] is -0.45 °C; in experiment [2], -0.38 °C; in experiment [3] it was 0.44 °C; in experiment [4], -0.19 °C; in experiment [5], 0.15 °C; in experiment [6] it was -0.11 °C.

Consider `CC1(C)CCC(CN2CCN(c3ccc(C(=O)NS(=O)(=O)c4ccc(NCC5CCOCC5)c([N+](=O)[O-])c4)c(Oc4cnc5[nH]ccc5c4)c3)CC2)=C(c2ccc(Cl)cc2)C1`, for which the ΔTm was -0.27 °C in experiment [1]; 1.18 °C in experiment [2]; -0.88 °C in experiment [3]; -0.99 °C in experiment [4]; 0.48 °C in experiment [5]; 0.44 °C in experiment [6].

Take `OC(c1ccc(-c2ccc(CN3CCN(Cc4ccncc4)CC3)cc2)c(F)c1)(C(F)(F)F)C(F)(F)F`: the ΔTm in experiment [1] is -0.1 °C; in experiment [2] it was 0.64 °C; in experiment [3], -0.18 °C; in experiment [4] it was -0.86 °C; in experiment [5], 0.02 °C; in experiment [6], -1.1 °C.

In the case of `CC(C)(O)[C@H](F)CN1Cc2cc(NC(=O)c3cnn4cccnc34)c(N3CCOCC3)cc2C1=O`, the ΔTm was 2.02 °C in experiment [1]; -0.03 °C in experiment [2]; 0.59 °C in experiment [3]; 0.95 °C in experiment [4]; 0.46 °C in experiment [5]; 3.04 °C in experiment [6].

As for `CN(C)C/C=C/C(=O)Nc1cccc(S(=O)(=O)N2CCC(NC(=O)c3n[nH]cc3NC(=O)c3c(Cl)cc(Cl)cc3Cl)CC2)c1`, the ΔTm in experiment [1] worked out at 3.66 °C; in experiment [2] it was 11.4 °C; in experiment [3], 2.28 °C; in experiment [4] it was 10.9 °C; in experiment [5], 1.34 °C; in experiment [6] it was 2.6 °C.

Consider `Cc1cc(OC2CCS(=O)(=O)CC2)cc(C)c1-c1cccc(COc2ccc(C(=O)O)c(F)c2)c1`, for which the ΔTm in experiment [1] was 0.14 °C; in experiment [2], -1.08 °C; in experiment [3], 0.23 °C; in experiment [4], -0.54 °C; in experiment [5] it was 0.7 °C; in experiment [6], -1.19 °C.

Regarding `O=C(O)[C@]1(Cc2cccc(Nc3nccs3)n2)CC[C@@H](Oc2cccc(Cl)c2F)CC1`, the ΔTm was 17.2 °C in experiment [1]; 5.36 °C in experiment [2]; 1.53 °C in experiment [3]; 8.49 °C in experiment [4]; 1.32 °C in experiment [5]; 25.4 °C in experiment [6].

On to `O=C(O)C[C@H]1CCn2c1c(Sc1ccc(Cl)cc1)c1ccc(F)cc12`, for which the ΔTm is -1 °C in experiment [1]; -1.1 °C in experiment [2]; -0.47 °C in experiment [3]; 0 °C in experiment [4]; -0.38 °C in experiment [5]; -0.18 °C in experiment [6].

On to `Clc1ccc(-c2nc3sccn3c2/C=N/OCc2ccc(Cl)c(Cl)c2)cc1`, for which the ΔTm in experiment [1] is -0.76 °C; in experiment [2], -0.94 °C; in experiment [3] it was -2.09 °C; in experiment [4], -0.83 °C; in experiment [5], -0.15 °C; in experiment [6], -1.05 °C.

`COCCN(C)c1ccc(NC(=O)/C=C(\C)c2ccc3ccccc3c2)c(C(=O)O)c1`: the ΔTm was -1.57 °C in experiment [1]; 1.03 °C in experiment [2]; 1.4 °C in experiment [3]; 2.78 °C in experiment [4]; -0.17 °C in experiment [5]; 1.7 °C in experiment [6].

`CN1Cc2nccc(-c3cn(C)nc3-c3ccc(F)cc3)c2C1=O`: the ΔTm in experiment [1] is 1.06 °C; in experiment [2] it was 0.02 °C; in experiment [3], 8 °C; in experiment [4], -0.07 °C; in experiment [5], 0.37 °C; in experiment [6] it was -0.11 °C.

For `CCCCCCC(Sc1nc(Cl)cc(NCc2ccc(-c3ccccc3)cc2)n1)C(=O)O` (stereo unspecified), the ΔTm in experiment [1] is -0.03 °C; in experiment [2], -0.83 °C; in experiment [3] it was 0 °C; in experiment [4], 0 °C; in experiment [5], 0 °C; in experiment [6], -1.22 °C.

As for `C/C=C1\C(=O)CC2C3CCC4=CC(=O)CC[C@]4(C)C3CC[C@]12C` (stereo partly specified), the ΔTm in experiment [1] was 0.07 °C; in experiment [2], -0.3 °C; in experiment [3] it was 0.63 °C; in experiment [4] it was -1.05 °C; in experiment [5] it was 0.47 °C; in experiment [6], -1.78 °C.

Consider `Cc1cc2c(-c3ccco3)cnc(N[C@H]3CCN(C)C[C@@H]3C(=O)NC3CCCCC3)c2[nH]c1=O`, for which the ΔTm in experiment [1] is 0.25 °C; in experiment [2], 0.22 °C; in experiment [3], 0.37 °C; in experiment [4], -0.67 °C; in experiment [5], 0.2 °C; in experiment [6] it was -1.37 °C.

Take `CNc1oc(-c2cccc3ccccc23)nc1C#N`: the ΔTm is 0.54 °C in experiment [1]; 0.95 °C in experiment [2]; -0.04 °C in experiment [3]; 0.49 °C in experiment [4]; 0.02 °C in experiment [5]; 0.57 °C in experiment [6].

As to `Cc1cc(=O)n(C)c2cc(N3C(=O)CC[C@H](NS(=O)(=O)CC(C)C)[C@H]3c3ccc(Cl)cc3)ccc12`, the ΔTm in experiment [1] was 0.08 °C; in experiment [2], 0.6 °C; in experiment [3], -0.11 °C; in experiment [4], -0.55 °C; in experiment [5], 0.38 °C; in experiment [6], 0.15 °C.

As for `CC(=O)c1c(C)c2cnc(Nc3ccc(N4CCN(CCCCNC(=O)COc5cccc6c5C(=O)N(C5CCC(=O)NC5=O)C6=O)CC4)cn3)nc2n(C2CCCC2)c1=O` (stereo unspecified), the ΔTm was 0.12 °C in experiment [1]; 0.59 °C in experiment [2]; 0.26 °C in experiment [3]; 0.7 °C in experiment [4]; 0.16 °C in experiment [5]; -0.33 °C in experiment [6].

By ΔTm is commonly meant the shift of the melting midpoint relative to a reference.
